The nature of assay [1]: anti-His antibody binders, primary screen, artefact control for SMM control protein annotation, biochemical, small-molecule microarray, 635 nm fluorescence (AID 1128).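 Further: score merges feature fluorescence with signal-to-noise for each printed compound spot.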 Particulars: anti-His Alexa647 antibody binding, higher = more signal.
Assay [2] has as its system Human papillomavirus type 1a E7 protein (residues 1-88). Kind of assay: HPV1a E7 small-molecule binders, primary screen, biochemical, small-molecule microarray, residues 1-88, 635 nm (AID 1129). Particulars: small-molecule microarray binding, fluorescence 635 nm; higher = more signal.
For assay [3], the target named is Focal adhesion kinase 1 (Homo sapiens) (UniProt Q05397). Kind of assay: small-molecule microarray binders of FAK, primary screen, biochemical, 635/667 nm fluorescence, BSA, DTT (AID 1130).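 Further: composite of spot emission at 667 nm and signal to noise over triplicate slides.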 The following applies: PTK2 binding, 635 nm fluorescence, higher = more signal.
Assay [4] concerns Fibrinogen (Alexa647-labelled). As to the kind of experiment: fibrinogen binders on compound microarrays, profiling panel, artefact control for SMM control-protein annotation, biochemical, small-molecule microarray, 635/667 nm fluorescence (AID 1131).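 Further: z-score merges 667 nm fluorescence with per-spot signal-to-noise over triplicate slides.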 The following applies: fibrinogen-A647 binding fluorescence, higher = more signal.
Assay [5] deals with Follistatin (Homo sapiens) (UniProt P19883). As to the kind of experiment: follistatin binders on small-molecule microarrays, primary screen, biochemical, small-molecule microarray, 635/667 nm fluorescence (AID 1132). Particulars: FST binding, 635 nm fluorescence, higher = more signal.
Assay [6] concerns the target Fibroblast growth factor 2 (Homo sapiens) (UniProt P09038). As to the kind of experiment: FGF2 binders on small-molecule microarrays, primary screen, biochemical, small-molecule microarray, 635/667 nm fluorescence (AID 1133). Particulars: small-molecule microarray binding, FGF2, fluorescence 635/667; higher = more signal.
Assay [7] can be described thus: mitochondrial membrane potential change in A549 cells, profiling panel, cell-based, JC-1 fluorescence, basal, 24 h, 100 nL (AID 1138).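 Further: A549 lung adenocarcinoma cells under basal conditions with no added stimulus; test concentration not given here.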 The following applies: higher = more signal.
The test system of another assay is Lefty1. As to the kind of experiment: Lefty1 binders on small-molecule microarrays, primary screen, biochemical, small-molecule microarray, 635/667 nm fluorescence (AID 1139). Particulars: small-molecule microarray binding, fluorescence 635/667; higher = more signal.
For assay [8], the system named is wheat germ agglutinin (Triticum aestivum), Alexa647-labelled. As to the kind of experiment: wheat germ agglutinin binders on compound microarrays, profiling panel, artefact control for SMM control-protein annotation, biochemical, small-molecule microarray, 635/667 nm fluorescence (AID 1140).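 Further: score merges 667 nm feature emission with signal to noise over triplicate slides.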 Particulars: WGA-A647 binding, 635 nm fluorescence, higher = more signal.

For assay [9], the target named is Luciferin 4-monooxygenase (Photinus pyralis) (UniProt P08659). As to the kind of experiment: firefly luciferase enzyme inhibitors, primary screen, biochemical, luminescence, purified enzyme, 2006 set (AID 1141).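 Further: cell-free assay with purified firefly luciferase at 100 ng per well in PBS; test concentration not given here.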 The following applies: SteadyGlo luminescence, 30 min, higher = more signal, called active from +8 up or from −8 down.
Assay [10] deals with Wnt5a (protein binding on small-molecule microarray). Kind of assay: Wnt5a binders on small-molecule microarray, primary screen, biophysical, 635/667 nm fluorescence (AID 1142).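 Further: fluorescence read at 667 nm with signal to noise per printed feature.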 Particulars: 635 nm fluorescence, higher = more signal.
Assay [11] can be described thus: cell viability in Huh7 cells, primary screen, cytotoxicity control for HCV replication inhibitor project, CellTiter-Glo luminescence, basal, 48 h (AID 1143).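 Further: Huh7 hepatoma cells carrying a hepatitis C replication reporter with no stimulus; test concentration not given here.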 Particulars: Huh7 HCV replicon, higher = more signal, called active from +8 up or from −8 down.
Assay [12] in a line: P. aeruginosa biofilm formation inhibitors, primary screen, PAO1 strain, BacTiter-Glo luminescence, LB-PBS (AID 1144). Particulars: 12 h, higher = more signal.
Assay [13] is described as follows: CREB reporter modulators without forskolin, primary screen, cell-based, PC12, CRE-LacZ reporter, unstimulated (AID 1145). The following applies: no forskolin, luminescence, 4.5 h, higher = more signal, called active from +8 up or from −8 down.
Assay [14] in a line: CREB reporter modulators under forskolin, primary screen, cell-based, PC12, CRE-LacZ reporter, forskolin-stimulated (AID 1146).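 Further: PC12 cells with 6xCRE LacZ reporter stimulated by forskolin 10 µM; beta-galactosidase reporter signal reflecting CREB driven transcription.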 The following applies: luminescence, 4.5 h, higher = more signal, called active from +8 up or from −8 down.
Assay [15] has as its target Streptavidin (Streptomyces avidinii) (UniProt P22629). Kind of assay: streptavidin binders on small-molecule microarray, primary screen, artefact control for SMM compound annotation, biophysical, 635/667 nm fluorescence (AID 1147).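 Further: signal reflects streptavidin binding to arrayed compounds as a control protein.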 The following applies: streptavidin binding, higher = more signal.
The nature of assay [16]: small-molecule binders of probe aInhba, primary screen, biochemical, small-molecule microarray, 635/667 nm fluorescence (AID 1148).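 Further: score merges 667nm spot fluorescence with signal-to-noise for antibody binding to printed compounds.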 Particulars: higher = more signal.
The target in assay [17] is Torsin-1A (Homo sapiens) (UniProt O14656). Kind of assay: torsin A binders from cell lysate, primary screen, small-molecule microarray, wild-type, 635/667 nm (AID 1149). Particulars: COS7 hTOR1A-WT lysate, 635 nm fluorescence, higher = more signal.
Assay [18] shares this target. As to the kind of experiment: small-molecule binders of mutant TOR1A in lysate, primary screen, cell lysate, small-molecule microarray, COS7 lysate, 635/667 nm fluorescence (AID 1150).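 Further: score pools 667 nm emission and signal to noise measuring lysate protein binding.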 Particulars: COS7 hTOR1A mutant lysate, 635 nm fluorescence, higher = more signal.
Assay [19] relates to Sonic hedgehog protein (Shh). As to the kind of experiment: small-molecule binders of Shh protein, primary screen, biochemical, small-molecule microarray, 635/667 nm fluorescence (AID 1151).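 Further: Shh protein binding to compounds spotted on small-molecule microarray slides; score combines spot fluorescence intensity with signal-to-noise across triplicate slides.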 The following applies: small-molecule microarray binding, 635 nm fluorescence; higher = more signal.

The source made the active and inactive calls. Unless noted, how the calls were made is not given here.

Chain of Luciferin 4-monooxygenase (Photinus pyralis) (P08659 whole entry, looked up): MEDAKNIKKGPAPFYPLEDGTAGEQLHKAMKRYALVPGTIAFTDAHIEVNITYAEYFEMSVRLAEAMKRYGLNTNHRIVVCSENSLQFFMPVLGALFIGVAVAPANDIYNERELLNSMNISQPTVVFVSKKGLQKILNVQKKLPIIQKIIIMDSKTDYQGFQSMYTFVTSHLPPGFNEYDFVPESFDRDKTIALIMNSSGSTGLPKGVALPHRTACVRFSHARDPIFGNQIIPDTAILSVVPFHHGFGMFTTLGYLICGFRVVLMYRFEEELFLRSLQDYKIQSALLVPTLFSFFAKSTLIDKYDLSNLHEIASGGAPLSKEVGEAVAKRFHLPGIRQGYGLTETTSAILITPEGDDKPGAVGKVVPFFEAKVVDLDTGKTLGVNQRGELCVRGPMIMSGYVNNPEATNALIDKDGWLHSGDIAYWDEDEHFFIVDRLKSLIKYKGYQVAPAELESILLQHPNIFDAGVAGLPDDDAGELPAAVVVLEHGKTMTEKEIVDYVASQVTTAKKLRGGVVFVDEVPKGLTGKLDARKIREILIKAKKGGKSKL
Chain of Follistatin (Homo sapiens) (P19883 whole entry, looked up): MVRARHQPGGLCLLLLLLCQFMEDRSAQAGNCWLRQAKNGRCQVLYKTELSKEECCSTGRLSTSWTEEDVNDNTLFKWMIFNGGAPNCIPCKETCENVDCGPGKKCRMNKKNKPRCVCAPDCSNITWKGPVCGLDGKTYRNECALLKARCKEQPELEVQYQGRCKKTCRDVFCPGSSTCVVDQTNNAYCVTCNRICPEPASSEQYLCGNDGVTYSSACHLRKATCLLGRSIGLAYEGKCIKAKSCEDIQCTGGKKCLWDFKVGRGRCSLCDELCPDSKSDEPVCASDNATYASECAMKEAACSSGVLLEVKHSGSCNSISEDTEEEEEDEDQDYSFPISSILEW
Chain of Torsin-1A (Homo sapiens) (O14656 whole entry, looked up): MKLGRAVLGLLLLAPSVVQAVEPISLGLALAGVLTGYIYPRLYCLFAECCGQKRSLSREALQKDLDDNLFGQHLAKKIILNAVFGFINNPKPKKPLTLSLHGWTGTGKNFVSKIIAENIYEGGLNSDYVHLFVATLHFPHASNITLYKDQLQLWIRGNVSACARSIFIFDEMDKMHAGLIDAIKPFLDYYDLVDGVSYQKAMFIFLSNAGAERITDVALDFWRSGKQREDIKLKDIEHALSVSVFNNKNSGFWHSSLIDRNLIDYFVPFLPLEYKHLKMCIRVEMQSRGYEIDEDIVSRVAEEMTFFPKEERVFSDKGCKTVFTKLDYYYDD
Chain of Streptavidin (Streptomyces avidinii) (P22629 whole entry, looked up): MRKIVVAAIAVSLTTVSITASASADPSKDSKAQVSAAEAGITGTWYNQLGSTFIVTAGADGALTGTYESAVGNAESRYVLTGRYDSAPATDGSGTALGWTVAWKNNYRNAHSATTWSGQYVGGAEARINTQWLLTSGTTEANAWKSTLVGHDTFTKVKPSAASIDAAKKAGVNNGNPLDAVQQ
Chain of Fibroblast growth factor 2 (Homo sapiens) (P09038 whole entry, looked up): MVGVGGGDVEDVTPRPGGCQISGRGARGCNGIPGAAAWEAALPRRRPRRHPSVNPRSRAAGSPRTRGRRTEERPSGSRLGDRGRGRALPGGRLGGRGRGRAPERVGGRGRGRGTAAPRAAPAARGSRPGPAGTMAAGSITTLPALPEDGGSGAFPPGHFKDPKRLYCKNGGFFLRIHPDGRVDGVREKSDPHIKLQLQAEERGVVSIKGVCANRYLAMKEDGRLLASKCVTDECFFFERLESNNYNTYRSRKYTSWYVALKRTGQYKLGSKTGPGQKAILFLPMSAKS
Chain of Focal adhesion kinase 1 (Homo sapiens) (Q05397 whole entry, looked up): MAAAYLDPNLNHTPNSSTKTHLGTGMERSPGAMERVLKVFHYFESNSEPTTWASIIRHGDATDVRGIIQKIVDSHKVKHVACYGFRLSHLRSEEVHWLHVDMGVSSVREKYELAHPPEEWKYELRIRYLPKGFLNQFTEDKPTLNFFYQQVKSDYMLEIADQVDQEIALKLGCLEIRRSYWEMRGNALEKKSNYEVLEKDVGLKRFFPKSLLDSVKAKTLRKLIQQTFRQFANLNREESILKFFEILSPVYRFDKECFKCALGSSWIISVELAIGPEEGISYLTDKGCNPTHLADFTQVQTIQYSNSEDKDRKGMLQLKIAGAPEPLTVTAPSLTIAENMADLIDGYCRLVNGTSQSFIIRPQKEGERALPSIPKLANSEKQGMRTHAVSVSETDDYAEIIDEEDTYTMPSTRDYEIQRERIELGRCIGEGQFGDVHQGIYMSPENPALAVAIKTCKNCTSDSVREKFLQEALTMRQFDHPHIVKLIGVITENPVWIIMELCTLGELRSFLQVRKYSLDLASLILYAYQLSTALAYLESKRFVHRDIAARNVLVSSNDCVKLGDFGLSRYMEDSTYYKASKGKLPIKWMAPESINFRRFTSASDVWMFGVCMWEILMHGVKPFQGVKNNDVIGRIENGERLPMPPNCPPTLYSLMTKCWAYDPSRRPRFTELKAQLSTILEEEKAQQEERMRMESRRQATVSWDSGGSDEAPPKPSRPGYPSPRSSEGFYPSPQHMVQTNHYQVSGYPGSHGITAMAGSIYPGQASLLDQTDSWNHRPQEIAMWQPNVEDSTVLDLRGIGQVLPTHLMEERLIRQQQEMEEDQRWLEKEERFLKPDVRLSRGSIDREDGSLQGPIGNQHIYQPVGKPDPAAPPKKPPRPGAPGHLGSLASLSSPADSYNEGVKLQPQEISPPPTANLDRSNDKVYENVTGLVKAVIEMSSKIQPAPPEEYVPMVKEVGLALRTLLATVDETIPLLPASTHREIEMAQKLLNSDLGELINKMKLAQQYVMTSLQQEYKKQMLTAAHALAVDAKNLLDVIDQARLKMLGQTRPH

Regarding `CO[C@H]1O[C@H](CO)[C@@H](OC(=O)Nc2ccc3c(c2)OCO3)[C@H](OC(=O)Nc2ccc3c(c2)OCO3)[C@H]1OC(=O)Nc1ccc2c(c1)OCO2`, the composite z-score is 2.47 in assay [1]; 1.22 in [2]; 0.0847 in assay [3]; 0.86 in assay [4]; 1.23 in assay [5]; 0.506 in assay [6]. For the same compound, the composite z-score in the assay on Lefty1 worked out at 0.683; in assay [8] it was 1.02; in assay [10] it was 0.158; in [15] it was 0.697; in assay [16], 0.297; with Torsin-1A (Homo sapiens) [17], 0.713. The composite z-score in the assay with Torsin-1A (Homo sapiens) [18] was found to be 1.74; in assay [19] it was 0.942. Moreover, the z-score in [7] is -0.641; in assay [9] it was -5.43 (inactive); in assay [11], -1.2 (inactive); in assay [12] it was -0.416 (inactive); in [13] it was 1.05 (inactive); in assay [14] it was -0.808 (inactive).
On to `COc1ccc([Si](C)(C)[C@H]2[C@H](CC(=O)N3CCC[C@H]3CO)O[C@@]3(C(=O)N(c4ccccc4)c4ccccc43)[C@@H]2C)cc1`, for which the composite z-score is 0.318 in assay [1]; 0.0005 in assay [2]; 0.223 in assay [3]; -0.445 in assay [4]; 0.813 in assay [5]; 0.441 in assay [6]. The composite z-score in the assay with Lefty1 was 0.992; in [8] it was 0.0807; in [10], -0.154; in [15], -0.124; in [16] it was -0.154; in the assay with Torsin-1A (Homo sapiens) [17], 0.656. For the same compound, the composite z-score worked out at 0.0932 in the assay with Torsin-1A (Homo sapiens) [18] and 1.23 in assay [19]. Moreover, the z-score in assay [7] was 0.16; in assay [9] it was 0.72 (inactive); in assay [11], -3.6 (inactive); in assay [12] it was 0.355 (inactive); in [13], -0.636 (inactive); in assay [14], -0.38 (inactive).
Take `COc1ccc([Si](C)(C)[C@H]2[C@H](CC(=O)N3Cc4ccccc4C[C@H]3CO)O[C@@]3(C(=O)N(Cc4cccc(I)c4)c4ccccc43)[C@@H]2C)cc1`: the composite z-score in assay [1] was 1.67; in assay [2], 0.0688; in assay [3], -0.706; in assay [4], 0.321; in assay [5] it was 1.57; in [6] it was 2.13. In addition, the composite z-score in the assay on Lefty1 is 1.64; in assay [8], 0.539; in assay [10], 0.378; in assay [15] it was 0.795; in assay [16], -0.0102; with Torsin-1A (Homo sapiens) [17], 3.09. For the same compound, the composite z-score with Torsin-1A (Homo sapiens) [18] stood at 2.17; in assay [19], 2.15. For the same compound, the z-score in [7] is -0.0488; in assay [9], -0.63 (inactive); in assay [11] it was -4.1 (inactive); in assay [12], -0.194 (inactive); in assay [13], 5.99 (inactive); in assay [14], -0.919 (inactive).
Take `CCN(CC)c1ccc(N2CC=CC34O[C@@H]5C=CCOC(=O)[C@@H]5[C@H]3C(=O)N(CCCCCO)[C@@H]4C2=O)cc1` (stereo not given in full): the composite z-score in [1] is 3.37; in assay [2], -0.959; in [3], -0.0973; in assay [4] it was -1.59; in assay [5], -0.915; in assay [6], -0.551. Moreover, the composite z-score was -0.439 in the assay with Lefty1; -0.559 in assay [8]; -0.253 in assay [10]; -0.93 in [15]; -0.186 in [16]; 1.03 in the assay with Torsin-1A (Homo sapiens) [17]. Also, the composite z-score worked out at 1.06 with Torsin-1A (Homo sapiens) [18] and 0.146 in assay [19]. Also, the z-score in [7] was 1.24; in assay [9], -0.439 (inactive); in [11], -0.286 (inactive); in [12] it was 0.555 (inactive); in [13], 1.57 (inactive); in [14], -0.0409 (inactive).
`CC(=O)N1Cc2ccccc2C[C@@]2(N=C(c3ccc(OCCCO)cc3)O[C@H]2c2ccccc2)C1=O`: the composite z-score in assay [1] came to 2.65; in assay [2] it was 1.17; in [3], 0.52; in [4], 0.657; in [5], 1.41; in [6], 1.66. Moreover, the composite z-score in the assay on Lefty1 is 0.63; in assay [8] it was 1.1; in [10], 0.604; in assay [15], 0.326; in assay [16] it was 0.482; with Torsin-1A (Homo sapiens) [17] it was 0.513. Besides, the values for the composite z-score (with Torsin-1A (Homo sapiens) [18]; in [19]) were 1.17 and 1.69, respectively. For the same compound, the z-score in assay [7] was 0.592; in assay [9] it was -2.32 (inactive); in assay [11], -4.03 (inactive); in assay [12], -0.519 (inactive); in [13], 1.53 (inactive); in [14] it was -0.634 (inactive).

These data come from PubChem BioAssay.
